{"source": "PubChem BioAssay (NCATS)", "note": "Several values for one entry are separate records, joined by “and”; a condition that tells them apart may be missing. Equal entries are not always repeated. Records with an inconclusive call do not appear. Values without a mark were called inactive. Activity calls are given as the source filed them. Calls come from the whole dose curve; as a rule, active = well fitted cell-killing curve with a large enough effect; inconclusive = small, poorly fitted or top-dose-only effect; inactive = flat fitted curve, though single readings scatter. % is set by controls: 0 for no effect and ±100 for the full control effect; potency is the fitted concentration of half-maximal effect.", "data": [{"assay": "Cellular viability qHTS for adrenocortical cancer (ACC) cell line SW-13 (AID 1963989); note: nearly all actives have a fitted effect of over 65% in size;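 for activity (max response): cells grown in serum-free medium with ITS supplement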", "conditions": "SW-13 ACC cells viability, CellTiter-Glo, 48 h; activity (max response): hits give low values", "how_it_was_run": "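48 h treatment, SW-13 in ITS/DMEM serum-free; doses up to 46 uM; readout CellTiter-Glo luminescence; curve fit four-parameter logistic.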", "values": [{"smiles": "Nc1ccccc1", "activity (max response)": "7.78%"}, {"smiles": "Cc1cccc(C)c1NC1=NCCCS1", "activity (max response)": "-0.0852%"}, {"smiles": "CC(C)(O)/C=C\\C(=O)[C@](C)(O)[C@H]1[C@H](O)C[C@]2(C)[C@@H]3CC=C4[C@@H](C=C(O)C(=O)C4(C)C)[C@]3(C)C(=O)C[C@@]12C", "Potency": "0.562 µM (active)"}, {"smiles": "O=C1c2ccccc2C(=O)c2ccccc21", "activity (max response)": "3.51%"}, {"smiles": "C[N+]1(CCF)[C@@H]2CC[C@H]1CC(OC(=O)C(O)(c1ccccc1)c1ccccc1)C2", "note": "(some centres undefined)", "activity (max response)": "9.46%"}, {"smiles": "C=CCN1C[C@H](C)N([C@H](c2ccc(C(=O)N(CC)CC)cc2)c2cccc(OC)c2)C[C@H]1C", "activity (max response)": "-5.15%"}, {"smiles": "O=C(N/N=C/c1ccc([N+](=O)[O-])o1)c1cc([N+](=O)[O-])cc([N+](=O)[O-])c1O", "activity (max response)": "-8.68%"}, {"smiles": "CCC(OC(C)=O)C(CC(C)NC)(c1ccccc1)c1ccccc1", "note": "(centres undefined)", "Potency": "28.2 µM (active)"}, {"smiles": "CCCC[N+]1(C)[C@@H]2CC(OC(=O)[C@H](CO)c3ccccc3)C[C@H]1[C@@H]1O[C@@H]12", "note": "(some centres undefined)", "activity (max response)": "15.3%"}, {"smiles": "O=C(CCCN1CCC2(CC1)C(=O)NCN2c1ccccc1)c1ccc(F)cc1", "activity (max response)": "-12.3%"}, {"smiles": "C[C@@H](N)[C@@H](O)c1ccccc1", "activity (max response)": "3.81%"}, {"smiles": "CC(O)CN1CCN(CC(=O)[O-])CCN(CC(=O)[O-])CCN(CC(=O)[O-])CC1.[Gd+3]", "note": "(centres undefined)", "activity (max response)": "0.662%"}, {"smiles": "CN(C)c1cc2c(cc1Sc1nc3c(N)nccc3n1CCNCC(C)(C)C)OCO2", "Potency": "1.41 µM (active)"}, {"smiles": "Oc1ccc(Cl)cc1Cc1ccccc1", "Potency": "35.5 µM (active)"}, {"smiles": "CC(C)(C)c1ccc(O)cc1", "activity (max response)": "9.89%"}, {"smiles": "CN1C(=O)NC(=O)C(C)(C2=CCCCC2)C1=O", "note": "(centres undefined)", "activity (max response)": "-0.484%"}, {"smiles": "CNC(C)(C)Cc1ccccc1", "activity (max response)": "-4.09%"}, {"smiles": "NCCc1cc(O)c(O)cc1O", "activity (max response)": "6.64%"}, {"smiles": "COc1ccc(C(=O)N2CCCC2=O)cc1", "activity (max response)": "-6.45% and 13%"}, {"smiles": "COP(=O)(OC)C(O)C(Cl)(Cl)Cl", "note": "(centres undefined)", "activity (max response)": "6.64%"}, {"smiles": "CN(C)NC(=O)CCC(=O)O", "activity (max response)": "-24.4%"}, {"smiles": "CCOP(=S)(OCC)Oc1cc(C)nc(C(C)C)n1", "activity (max response)": "8.98%"}, {"smiles": "CC1(C)CC(O)CC(C)(C)N1O", "activity (max response)": "-2.2%"}, {"smiles": "CCCN1CCO[C@@H]2c3cc(O)ccc3OC[C@H]21", "activity (max response)": "7.73%"}, {"smiles": "CCN(C(C)=O)c1cccc(-c2ccnc3c(C#N)cnn23)c1", "activity (max response)": "-7.67%"}, {"smiles": "Oc1cc(Cl)ccc1Oc1ccc(Cl)cc1Cl", "Potency": "7.94 µM (active) and 13 µM (active)"}, {"smiles": "COc1cc(CC(C)N)cc(OC)c1OC", "note": "(centres undefined)", "activity (max response)": "-27.2%"}, {"smiles": "Cc1ccc2c(c1)C1CN(C)CCC1N2", "note": "(centres undefined)", "activity (max response)": "-4.86%"}, {"smiles": "C[C@@H]1CN(Cc2ccc(F)cc2)CCN1C(=O)COc1ccc(Cl)cc1NC(N)=O", "Potency": "5.01 µM (active)"}, {"smiles": "C/C=C(/C)C(=O)O[C@H]1C(C)=C2[C@H]([C@@H]1OC(=O)CCCCCCC)[C@@](C)(OC(C)=O)C[C@H](OC(=O)CCC)[C@@]1(O)[C@H]2OC(=O)[C@@]1(C)O", "Potency": "0.0447 µM (active)"}, {"smiles": "OC(O)C(Cl)(Cl)Cl", "activity (max response)": "12.7%"}, {"smiles": "COc1ccc(OC)c(CC(C)N)c1", "note": "(centres undefined)", "activity (max response)": "-20.2%"}, {"smiles": "ClC1=C(Cl)C2(Cl)C(CBr)CC1(Cl)C2(Cl)Cl", "note": "(centres undefined)", "activity (max response)": "-7.86%"}, {"smiles": "COP(=S)(OC)Oc1ccc(SC)c(C)c1", "activity (max response)": "5.91%"}, {"smiles": "CC(C)(C)NC[C@H](O)c1ccc(O)cc1Cl", "activity (max response)": "9.97%"}, {"smiles": "O=C(NC(O)C(Cl)(Cl)Cl)NC(O)C(Cl)(Cl)Cl", "note": "(centres undefined)", "activity (max response)": "11.7%"}, {"smiles": "COc1cc(C)[nH]c(=O)c1CNC(=O)c1c(C)n([C@H](C)C2CCOCC2)c2ccccc12", "activity (max response)": "8.24%"}, {"smiles": "Cn1c(COP(=O)(NCCBr)NCCBr)cnc1[N+](=O)[O-]", "activity (max response)": "-13.5%"}, {"smiles": "COC12C(COC(N)=O)C3=C(C(=O)C(C)=C(N)C3=O)N1CC1C2N1C", "note": "(centres undefined)", "Potency": "25.1 µM (active)"}]}]}
